Inconclusive results are not listed. Calls of active or inactive are those of the source. Unless noted, calls follow the shape of the dose curve; as a rule, active = well fitted curve in the direction sought with a large enough effect in the repeat runs; inconclusive = weak or mixed curves; inactive = no such curve, though single readings can be large; an effect the other way counts as inactive or inconclusive.
Tests used:
[1] = qHTS assay to identify small molecule agonists of the sonic hedgehog signaling (Shh) pathway (AID 1259368; calls by dose curve;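 also: NIH/3T3-derived 3T3Gli1-Luc cells carrying a stable Gli1-driven firefly luciferase reporter; series mostly up to about 92 µM; nearly all actives have a fitted effect of over 15% in size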)
In short: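 Mouse fibroblast (NIH/3T3) reporter cells with stably integrated Gli1-Luc were treated 24 hr with compound; firefly luciferase luminescence served as the read-out.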

[2] = qHTS assay to identify small molecule antagonists of the sonic hedgehog signaling (Shh) pathway (AID 1259369; calls by dose curve; also: nearly all actives have a fitted effect of over 45% in size)
In short: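 Conditioned medium drives Shh signalling in 3T3Gli1-Luc cells; compounds in DMSO co-applied, 24hr at 37 C, then luciferase luminescence.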

[3] = target: Estrogen receptor beta (Homo sapiens) (UniProt Q92731); test: qHTS assay to identify small molecule agonists of the estrogen receptor beta (ER-beta) signaling pathway (AID 1259377; active = well fitted activation curve with a large enough effect in the signal ratio in the repeat runs, not every such curve was filed as active; the % refers to the signal ratio)
Estrogen receptor beta (Homo sapiens), sequence (Q92731 whole entry, looked up): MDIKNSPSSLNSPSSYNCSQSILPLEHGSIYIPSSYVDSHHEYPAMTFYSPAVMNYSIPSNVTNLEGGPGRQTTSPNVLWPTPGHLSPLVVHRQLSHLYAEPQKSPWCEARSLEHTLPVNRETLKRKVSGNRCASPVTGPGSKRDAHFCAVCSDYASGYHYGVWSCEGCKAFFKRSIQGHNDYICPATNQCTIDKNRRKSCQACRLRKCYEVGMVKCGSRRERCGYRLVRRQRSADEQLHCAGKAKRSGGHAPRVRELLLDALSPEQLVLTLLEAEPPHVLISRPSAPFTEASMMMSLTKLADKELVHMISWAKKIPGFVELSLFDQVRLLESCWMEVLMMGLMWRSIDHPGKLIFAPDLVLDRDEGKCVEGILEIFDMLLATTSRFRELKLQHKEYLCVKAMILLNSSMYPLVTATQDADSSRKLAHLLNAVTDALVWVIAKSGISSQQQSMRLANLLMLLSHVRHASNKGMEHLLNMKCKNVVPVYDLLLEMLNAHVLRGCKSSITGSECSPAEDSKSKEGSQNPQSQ
In short: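 Ratiometric beta-lactamase FRET read-out came after 2 h substrate loading at room temperature. It followed 16 h compound treatment at 37C of GripTite HEK293T cells carrying a UAS-bla reporter, plated in 2% charcoal-stripped FBS medium.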

[4] = target: Estrogen receptor beta (Homo sapiens) (UniProt Q92731); test: qHTS assay to identify small molecule antagonists of the estrogen receptor beta (ER-beta) signaling pathway (AID 1259378; active = well fitted inhibition curve with a large enough effect in the signal ratio in the repeat runs, not every such curve was filed as active; the % refers to the signal ratio)
In short: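 ER-beta-UAS-bla HEK293T (GripTite) cells in 2% charcoal-stripped FBS medium were preincubated 6 hr at 37C, dosed with compound, then stimulated with 1 nM E2 (final) for 16 hr; beta-lactamase reporter read by B/G FRET fluorescence after 2 hr substrate loading.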

[5] = qHTS assay to identify small molecule agonists of the androgen receptor (AR) signaling pathway in the presence of an antagonist - cell viability counter screen (AID 1259379);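 also: MDA-kb2 human breast cancer cells carrying an MMTV luciferase reporter; series mostly up to about 92 µM; nearly all actives have a fitted effect of over 25% in size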
In short: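 A CellTiter-Fluor read-out measured viability of MDA-kb2 reporter cells (MMTV promoter with AR and GR response elements). Treatment: nilutamide 3.0uM final with compounds at 15 concentrations, 16 hr, 37C, 0% CO2.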

[6] = qHTS assay to identify small molecule agonists of the estrogen receptor beta (ER-beta) signaling pathway - cell viability counter screen (AID 1259380); also: nearly all actives have a fitted effect of over 30% in size
In short: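 Cells used were ER-beta-UAS-bla HEK293T in medium with 2% charcoal-stripped FBS. They were treated for 16 hr at 37C. Viability came from CellTiter-Glo luminescence.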

[7] = qHTS assay to identify small molecule antagonists of the estrogen receptor beta (ER-beta) signaling pathway - cell viability counter screen (AID 1259382); also: series mostly up to about 92 µM; nearly all actives have a fitted effect of over 55% in size
In short: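 Agonist-stimulated (1nM E2) ER-beta-UAS-bla HEK293T cells are incubated with library compounds for 16 hr at 37C. Cell viability is then assessed in the reporter-assay wells by adding CellTiter-Glo and reading luminescence after 30 min.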

[8] = target: Estrogen receptor (Homo sapiens) (UniProt P03372); test: qHTS assay to identify small molecule agonists of the estrogen receptor alpha (ER-alpha) signaling pathway in the presence of an antagonist (AID 1259383; calls by dose curve; also: top concentration of the series differs between compounds; nearly all actives have a fitted effect of over 15% in size)
Estrogen receptor (Homo sapiens), sequence (P03372 whole entry, looked up): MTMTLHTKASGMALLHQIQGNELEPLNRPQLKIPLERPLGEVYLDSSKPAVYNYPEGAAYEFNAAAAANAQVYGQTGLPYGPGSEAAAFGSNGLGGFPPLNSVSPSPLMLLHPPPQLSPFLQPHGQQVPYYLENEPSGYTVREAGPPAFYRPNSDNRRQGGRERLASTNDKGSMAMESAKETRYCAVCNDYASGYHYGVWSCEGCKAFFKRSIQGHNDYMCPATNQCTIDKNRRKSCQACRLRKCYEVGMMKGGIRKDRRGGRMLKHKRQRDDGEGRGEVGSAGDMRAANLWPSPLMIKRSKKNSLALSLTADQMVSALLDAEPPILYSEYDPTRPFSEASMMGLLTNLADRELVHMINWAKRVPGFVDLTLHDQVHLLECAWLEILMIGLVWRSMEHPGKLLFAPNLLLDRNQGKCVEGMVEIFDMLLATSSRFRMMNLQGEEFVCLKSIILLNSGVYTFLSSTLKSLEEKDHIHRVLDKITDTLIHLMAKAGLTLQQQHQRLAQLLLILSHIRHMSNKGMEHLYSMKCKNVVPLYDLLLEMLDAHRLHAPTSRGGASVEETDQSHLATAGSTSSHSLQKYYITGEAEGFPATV
In short: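 Using VM7Luc4E2 cells seeded 24hr before treatment, antagonist ICI-182,780 (10.0nM final) was added, followed by compounds at 15 concentrations. Plates incubated 22hr; ONE-Glo luminescence quantified reporter activity.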

[9] = qHTS assay to identify small molecule agonists or antagonists of the thyroid stimulating hormone receptor (TSHR) signaling pathway - wild type cell line counter screen (AID 1259384; calls by dose curve)
In short: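 Wild-type HEK293 cells were plated 18 h at 37 C/5% CO2, pin-dosed with compound plus Ro20-1724 medium, held 30 min at room temperature, then given cAMP-d2 and anti-cAMP-cryptate; fluorescence was read after 1 h. Fifteen concentrations, triplicate.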

[10] = target: Thyrotropin receptor (Homo sapiens) (UniProt P16473); test: qHTS assay to identify small molecule antagonists of the thyroid stimulating hormone receptor (TSHR) signaling pathway (AID 1259385; calls by dose curve; also: nearly all actives have a fitted effect of over 20% in size)
Thyrotropin receptor (Homo sapiens), sequence (P16473 whole entry, looked up): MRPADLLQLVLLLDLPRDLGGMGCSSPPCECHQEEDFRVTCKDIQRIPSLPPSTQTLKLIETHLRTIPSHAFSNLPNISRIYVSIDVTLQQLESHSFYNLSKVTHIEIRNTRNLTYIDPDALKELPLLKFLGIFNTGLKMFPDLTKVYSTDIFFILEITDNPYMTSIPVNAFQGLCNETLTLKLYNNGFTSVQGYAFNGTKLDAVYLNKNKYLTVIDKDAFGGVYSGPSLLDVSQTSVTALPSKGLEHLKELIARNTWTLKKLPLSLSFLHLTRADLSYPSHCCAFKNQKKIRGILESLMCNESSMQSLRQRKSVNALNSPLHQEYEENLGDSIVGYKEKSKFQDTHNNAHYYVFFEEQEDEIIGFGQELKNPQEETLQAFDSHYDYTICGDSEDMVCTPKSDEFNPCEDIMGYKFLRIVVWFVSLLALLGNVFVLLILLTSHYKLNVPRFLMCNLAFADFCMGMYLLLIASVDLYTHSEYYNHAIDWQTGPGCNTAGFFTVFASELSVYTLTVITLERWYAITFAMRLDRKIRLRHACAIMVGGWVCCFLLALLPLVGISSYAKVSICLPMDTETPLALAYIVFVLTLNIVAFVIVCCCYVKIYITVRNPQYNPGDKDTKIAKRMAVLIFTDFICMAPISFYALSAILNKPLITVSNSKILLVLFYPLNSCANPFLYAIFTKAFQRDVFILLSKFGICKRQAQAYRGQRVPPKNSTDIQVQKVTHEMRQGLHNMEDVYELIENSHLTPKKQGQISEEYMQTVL
In short: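 TSHR-HEK293 cells were plated and held 18 h at 37C/5% CO2, then given compound plus Ro20-1724 and stimulated with TSH at 1.5 ng/mL final. After 30 min at room temperature, cAMP was detected with cAMP-d2/anti-cAMP-cryptate (1 h) by fluorescence.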

[11] = qHTS assay to identify small molecule agonists of the estrogen receptor alpha (ER-alpha) signaling pathway in the presence of an antagonist - cell viability counter screen (AID 1259386);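 also: series mostly up to about 92 µM; cells exposed to compounds for 22 h at 37 °C before the viability read; nearly all actives have a fitted effect of over 30% in size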
In short: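 ICI-182,780 at 10.0nM final accompanies the compound titration (15 concentrations, 22hr, 37C) on VM7Luc4E2 cells. The CellTiter-Fluor fluorescence readout runs in the same wells as the luciferase assay.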

[12] = target: Progesterone receptor (Homo sapiens) (UniProt P06401); test: qHTS assay to identify small molecule agonists of the progesterone receptor (PR) signaling pathway (AID 1346784; calls by dose curve; also: nearly all actives have a fitted effect of over 30% in size)
Progesterone receptor (Homo sapiens), sequence (P06401 whole entry, looked up): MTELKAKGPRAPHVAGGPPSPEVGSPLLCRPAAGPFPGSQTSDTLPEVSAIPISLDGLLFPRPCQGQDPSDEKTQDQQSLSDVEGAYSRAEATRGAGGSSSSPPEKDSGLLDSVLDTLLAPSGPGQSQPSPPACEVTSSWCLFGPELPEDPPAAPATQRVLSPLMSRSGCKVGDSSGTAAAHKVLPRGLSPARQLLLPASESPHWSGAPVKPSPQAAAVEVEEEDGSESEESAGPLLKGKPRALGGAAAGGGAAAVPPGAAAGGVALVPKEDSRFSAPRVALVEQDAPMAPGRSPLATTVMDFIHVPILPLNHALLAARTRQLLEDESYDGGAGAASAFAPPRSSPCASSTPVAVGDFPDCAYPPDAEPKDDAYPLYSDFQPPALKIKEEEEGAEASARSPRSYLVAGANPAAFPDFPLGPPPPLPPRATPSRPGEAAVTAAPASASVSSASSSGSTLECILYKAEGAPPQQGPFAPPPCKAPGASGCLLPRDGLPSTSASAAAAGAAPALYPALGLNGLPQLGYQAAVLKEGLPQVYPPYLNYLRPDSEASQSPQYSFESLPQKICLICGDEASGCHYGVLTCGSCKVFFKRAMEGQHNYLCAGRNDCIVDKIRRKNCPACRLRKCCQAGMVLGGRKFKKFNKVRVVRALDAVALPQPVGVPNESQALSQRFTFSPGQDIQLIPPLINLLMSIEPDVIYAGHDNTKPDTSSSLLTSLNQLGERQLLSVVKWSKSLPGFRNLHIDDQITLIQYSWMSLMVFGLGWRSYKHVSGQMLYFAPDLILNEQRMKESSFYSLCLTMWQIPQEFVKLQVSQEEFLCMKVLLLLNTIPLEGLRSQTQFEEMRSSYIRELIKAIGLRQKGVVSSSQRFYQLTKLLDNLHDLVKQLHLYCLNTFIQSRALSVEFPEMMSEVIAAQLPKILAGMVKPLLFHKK
In short: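 Agonist qHTS: compounds pinned onto 3,000 PR-UAS-bla HEK 293T cells per well in charcoal-stripped serum medium, 16hr at 37C, then beta-lactamase activity measured by LiveBLAzer FRET fluorescence after 2 hours at room temperature.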

[13] = target: Progesterone receptor (Homo sapiens) (UniProt P06401); test: qHTS assay to identify small molecule antagonists of the progesterone receptor (PR) signaling pathway (AID 1346795; active = well fitted inhibition curve with a large enough effect in the signal ratio in the repeat runs, not every such curve was filed as active; the % refers to the signal ratio)
In short: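 Antagonist mode with agonist R5020 at 1 nM final and 16 hr incubation at 37C. Reporter was beta-lactamase driven by UAS in HEK293T (PR-UAS-bla), 2% charcoal-stripped serum; signal from LiveBLAzer FRET substrate, 2 hr at room temperature.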

[14] = qHTS assay to identify small molecule antagonists of the progesterone receptor (PR) signaling pathway - cell viability counter screen (AID 1346798); also: series mostly up to about 92 µM; nearly all actives have a fitted effect of over 50% in size
In short: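 Cytotoxicity read as CellTiter-Glo luminescence (30 min, room temperature) in the same wells as the beta-lactamase readout. HEK293T PR-UAS-bla cells in charcoal-stripped 2% FBS received compound and R5020, then 16 h at 37C, 5% CO2.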

[15] = qHTS assay to identify small molecule agonists of the progesterone receptor (PR) signaling pathway - cell viability counter screen (AID 1346799; calls by dose curve; also: nearly all actives have a fitted effect of over 45% in size)
In short: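 Cytotoxicity measured by CellTiter-Glo luminescence (30 min, RT) in the same wells as the PR beta-lactamase agonist read. Those HEK293T cells had 16 h compound treatment at 37 C in 2% charcoal-stripped FBS medium.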

[16] = qHTS assay to identify small molecule antagonists of the TGF-beta/Smad signaling pathway - cell viability counter screen (AID 1346824); also: nearly all actives have a fitted effect of over 50% in size
In short: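 SBE-bla HEK 293T cells were plated overnight at 37 C, then given compounds in DMSO plus TGF-beta1 (added as 0.25 ng/mL solution) for 5 hr. After the bla read, CellTiter-Glo was added to the same wells and luminescence read after 30 min at room temperature.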

[17] = qHTS assay to identify small molecule agonists of the TGF-beta/Smad signaling pathway - cell viability counter screen (AID 1346829); also: top concentration of the series differs between compounds; nearly all actives have a fitted effect of over 45% in size
In short: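 Tox21 qHTS format: SBE-bla HEK 293T cells treated with DMSO-dissolved compounds for 5 hr; CellTiter-Glo luminescence after 30 min at room temperature.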

[18] = qHTS assay to identify small molecule agonists of the TGF-beta/Smad signaling pathway (AID 1346859; active = well fitted activation curve with a large enough effect in the signal ratio in the repeat runs, not every such curve was filed as active; the % refers to the signal ratio; also: series mostly up to about 77 µM)
In short: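 Fluorescence (ex 405 nm; em 460 and 530 nm) was read 2 h after LiveBLAzer FRET substrate at RT. The preceding compound treatment of overnight-plated SBE-bla HEK293T cells lasted 5 h at 37 C.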

[19] = target: Thyrotropin-releasing hormone receptor (Homo sapiens) (UniProt P34981); test: qHTS assay to identify small molecule antagonists of the thyrotropin-releasing hormone receptor (TRHR) signaling pathway (AID 1346877; active = well fitted inhibition curve with a large enough effect in the repeat runs, not every such curve was filed as active; also: series mostly up to about 51 µM)
Thyrotropin-releasing hormone receptor (Homo sapiens), sequence (P34981 whole entry, looked up): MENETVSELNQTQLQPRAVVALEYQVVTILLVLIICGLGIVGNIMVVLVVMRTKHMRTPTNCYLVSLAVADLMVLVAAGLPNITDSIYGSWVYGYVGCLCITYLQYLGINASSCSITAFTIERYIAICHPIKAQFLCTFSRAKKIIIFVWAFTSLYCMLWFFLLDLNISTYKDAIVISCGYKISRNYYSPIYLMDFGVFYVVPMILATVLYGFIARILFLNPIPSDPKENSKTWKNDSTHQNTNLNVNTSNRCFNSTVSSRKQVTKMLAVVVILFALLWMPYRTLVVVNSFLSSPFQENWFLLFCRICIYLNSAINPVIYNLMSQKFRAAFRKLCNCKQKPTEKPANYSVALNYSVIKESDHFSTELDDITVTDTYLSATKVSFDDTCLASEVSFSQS
In short: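 Screening used HEK293 cells engineered with TRHR, with a brief 5 min room-temperature compound exposure preceding addition of TRH to 1 nM. The read-out was kinetic calcium-dye fluorescence, concentration-response from 15 doses in triplicate.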

[20] = target: Androgen receptor (Homo sapiens) (UniProt P10275); test: qHTS assay to identify small molecule agonists of the androgen receptor (AR) signaling pathway in the presence of an antagonist (AID 1259381; calls by dose curve; also: nearly all actives have a fitted effect of over 15% in size)
Androgen receptor (Homo sapiens), sequence (P10275 whole entry, looked up): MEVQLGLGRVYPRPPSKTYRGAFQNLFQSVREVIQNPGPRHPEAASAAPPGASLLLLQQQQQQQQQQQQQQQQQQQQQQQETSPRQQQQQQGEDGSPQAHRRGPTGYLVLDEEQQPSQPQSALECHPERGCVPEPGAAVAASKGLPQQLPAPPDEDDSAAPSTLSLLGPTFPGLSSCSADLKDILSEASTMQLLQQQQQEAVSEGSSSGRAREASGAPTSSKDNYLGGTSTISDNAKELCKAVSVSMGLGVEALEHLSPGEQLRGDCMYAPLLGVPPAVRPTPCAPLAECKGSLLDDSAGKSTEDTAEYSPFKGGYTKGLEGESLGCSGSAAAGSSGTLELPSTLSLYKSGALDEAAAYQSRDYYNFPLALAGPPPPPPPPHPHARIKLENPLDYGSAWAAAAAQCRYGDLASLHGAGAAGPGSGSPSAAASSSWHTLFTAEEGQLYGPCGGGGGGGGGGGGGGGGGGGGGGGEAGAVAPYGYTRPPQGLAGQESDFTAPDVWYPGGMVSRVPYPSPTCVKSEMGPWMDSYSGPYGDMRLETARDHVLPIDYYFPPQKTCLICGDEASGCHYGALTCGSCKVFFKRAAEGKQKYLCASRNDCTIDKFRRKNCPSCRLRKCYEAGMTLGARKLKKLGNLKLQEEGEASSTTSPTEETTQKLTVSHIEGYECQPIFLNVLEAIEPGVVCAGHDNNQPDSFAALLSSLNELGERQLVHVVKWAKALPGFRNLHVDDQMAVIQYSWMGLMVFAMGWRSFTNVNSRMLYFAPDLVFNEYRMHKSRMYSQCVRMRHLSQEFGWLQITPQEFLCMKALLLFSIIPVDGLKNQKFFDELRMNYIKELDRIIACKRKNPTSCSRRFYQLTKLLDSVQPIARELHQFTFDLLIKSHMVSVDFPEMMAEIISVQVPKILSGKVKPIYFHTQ
In short: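 Using human MDA-kb2 cells with an MMTV promoter–luciferase construct (AR and GR response elements), agonist activity is scored under 3.0uM nilutamide (final) co-treatment; 16hr incubation, 37C, luminescence readout via ONE-Glo.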

Measured: Potency

COc1cc(C(=S)N2CCOCC2)cc(OC)c1OC
not listed: [20]
inactive: all other assays above

COc1cc(NS(=O)(=O)c2ccc(N)cc2)nc(OC)n1
not listed: [4] | [7] | [9] | [10] | [15]
inactive: all other assays above

COC(=O)[C@@H]1[C@H]2C[C@H]3c4[nH]c5ccccc5c4CCN3C[C@@H]2CC[C@@H]1O
not listed: [4] | [10] | [15] | [20]
inactive: all other assays above

CC(C)(C)c1nnc(NS(=O)(=O)c2ccc(N)cc2)s1
not listed: [5] | [19]
inactive: all other assays above

NNc1nnc(NN)c2ccccc12
not listed: [8] | [12] | [13] | [20]
inactive: all other assays above

O=C(OCC(COC(=O)c1cccnc1)(COC(=O)c1cccnc1)COC(=O)c1cccnc1)c1cccnc1
not listed: [4] | [5] | [10]
inactive: all other assays above

Oc1ccccc1-c1nnco1
not listed: [4] | [18]
inactive: all other assays above
